# Many of the other results were omitted from the sample, so hits are more common in it than they were.
# Cycloheximide cs: Cycloheximide Counterscreen for Small Molecule Inhibitors of Shiga Toxin; cell reporter, cycloheximide protein synthesis inhibition counterscreen; 300,000 compounds, 12% hits; max response, %; in the data active means max response mostly above about 13%, no sharp cut-off; inactive means mostly below about 14%; further: read at 38.3 µM for the half of the compounds with a filed dose
# NS1 inh: qHTS Assay for Inhibitors of Influenza NS1 Protein Function | AID 2326, 2010 | 270,000 compounds, 0.4% hits | Potency, µM (top dose mostly 46.1 µM); calls by dose curve; further: actives are rising curves; nearly all actives have a fitted effect of over 50% in size
#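 Read-out: OD600 growth recovery of NS1-expressing budding yeast. Cells grown overnight at 30C in -URA glucose medium, washed, resuspended and diluted 1:100 in 2% galactose assay medium, pH 6.0. Same strain lacking NS1 served as positive control.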
# LmPK inh: qHTS Assay for Inhibitors of Leishmania Mexicana Pyruvate Kinase (LmPK). Q27686. Potency, µM (doses to about 57.5 µM), actives largely listed as inhibitors. AID 1721, 2009. 290,000 compounds, 0.37% hits. purified LmPK, Kinase-Glo ATP luminescence, 1 h
# Target sequence (Q27686 whole entry, looked up): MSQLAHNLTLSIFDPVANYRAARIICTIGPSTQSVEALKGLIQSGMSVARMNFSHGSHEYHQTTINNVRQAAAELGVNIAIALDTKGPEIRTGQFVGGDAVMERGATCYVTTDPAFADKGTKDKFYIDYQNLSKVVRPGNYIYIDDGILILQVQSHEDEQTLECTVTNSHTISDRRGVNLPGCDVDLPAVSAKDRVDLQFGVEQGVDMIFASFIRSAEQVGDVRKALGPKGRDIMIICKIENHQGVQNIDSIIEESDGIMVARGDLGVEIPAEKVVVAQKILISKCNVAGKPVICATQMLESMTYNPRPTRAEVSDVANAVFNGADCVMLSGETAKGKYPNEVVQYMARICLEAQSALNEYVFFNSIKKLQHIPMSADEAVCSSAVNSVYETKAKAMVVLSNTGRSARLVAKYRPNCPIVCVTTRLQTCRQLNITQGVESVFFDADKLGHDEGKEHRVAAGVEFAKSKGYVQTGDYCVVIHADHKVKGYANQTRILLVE
#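 ATP generated from ADP (0.1 mM) and PEP (0.5 mM) by 0.1 nM LmPK over 1 h at room temperature (pH 7.2 imidazole buffer) was detected by coupled luciferase luminescence. Values were normalized to uninhibited and no-enzyme wells.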
# Shiga inhibitor: A qHTS for Small Molecule Inhibitors of Shiga Toxin; Vero cells, Shiga toxin protein synthesis inhibition reporter; inhibition, % at 38.7 µM; 290,000 compounds, 9.2% hits; in the data active means inhibition mostly above about 28%, no sharp cut-off; inactive means mostly below about 43%
# SARS PLP yeast: qHTS of Yeast-based Assay for SARS-CoV PLP; S. cerevisiae expressing SARS-CoV PLpro, growth rescue; Potency, µM (top dose mostly 32.9 µM), most hits filed as activators; 330,000 compounds, 0.19% hits; AID 485353, 2010; calls by dose curve; further: nearly all actives have a fitted effect of over 55% in size
# TbPYK inhibitor: qHTS of Trypanosoma Brucei Inhibitors | 410,000 compounds, 0.12% hits | Potency, µM (top dose mostly 76.8 µM), most hits filed as inhibitors | TbPYK enzyme, Kinase-Glo Plus ATP luminescence, 45 min | pyruvate kinase (Trypanosoma brucei), Q57TT1; further: nearly all actives have a fitted effect of over 50% in size
#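 Screened from lowest to highest concentration, compounds were pinned into TbPYK/substrate mixtures, and ADP (130 uM final) was added. Plates sat at room temperature for 45 min prior to Kinase-Glo Plus detection by luminescence.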
# Numbers stand for hits; . = inactive; ? = inconclusive; / = no result given; + = active, no number; [ ] = another dose, or the depositor's remark. Unless noted, the call rests on the fitted dose curve; in most records, active means well fitted curve in the direction sought with a large enough effect; inconclusive means small, poorly fitted or top-dose-only effect, or another doubt; inactive means no such curve, though single readings can be large; an effect the other way counts as inactive or inconclusive.
SMILES,Cycloheximide cs,NS1 inh,LmPK inh,Shiga inhibitor,SARS PLP yeast,TbPYK inhibitor
Cc1cccc(OCC(=O)O/N=C(\N)Cc2cccs2)c1,.,.,.,.,.,.
COc1ccc2nc(NC(=O)CN3C(=O)NC4(CCCCC4)C3=O)sc2c1,17,.,.,.,.,.
CCOc1ccccc1-c1n[nH]c(=S)o1,.,.,.,.,.,.
CCOc1ccc(-c2nnc(NC(=O)C3CCCC3)o2)cc1,35,.,.,42,.,.
Cc1ccc(SCc2nc(N)nc(Nc3ccccc3C)n2)cc1C,.,.,.,.,.,.
O=C(NN=Cc1ccc2c(c1)OCO2)c1ccc([N+](=O)[O-])cc1,/,/,/,/,/,.
Cc1ccc(Oc2ccc(Cl)cc2N)cc1,38,.,.,100,.,.
Cc1ccc2oc(C(=O)N(C)Cc3cnccn3)c(C)c2c1,35.2,.,.,120.5,.,.
O=C(Nc1ccc(C(=O)NCCCN2CCCCC2)cc1)C1=CSCCO1,.,.,.,.,.,.
COc1ccccc1NS(=O)(=O)c1cccc(NS(=O)(=O)c2cc(C(=O)O)ccc2OC)c1,/,/,/,/,.,.
CCOC(=O)C(=O)Nc1nc(-c2ccc3c(c2)CCN3C(=O)C2CC2)c(C)s1,20,.,.,.,.,.
O=C(Nc1nc(-c2ccccn2)cs1)C1CC(=O)N(c2ccc3c(c2)OCCO3)C1 (configuration not stated),25,.,.,.,.,.
Cc1ccn2c(Nc3ccc4c(c3)OCCO4)c(-c3ccccc3O)nc2c1,/,/,/,/,/,.
CC(=O)c1cn(CCOc2ccc(F)cc2)c2ccccc12,12,.,.,/,.,.
COC(=O)c1cccc(NC(=O)c2cnoc2C)c1,27.6,.,.,52.0,.,.
COCCCNC(=O)Cn1nnc(-c2ccc(NC(=O)c3ccccc3OC)cc2)n1,.,.,.,.,.,.
COc1cc(/C=C/c2nc3ccccc3c(=O)n2-c2cccc(O)c2)ccc1O,.,.,.,59,.,.
O=C(N/N=C/c1c[nH]c2ccccc12)c1ccc2c(c1)OCCO2,55,.,.,94,.,.
COc1cc(OC)cc(C(=O)N=c2sc3ccccc3n2C)c1,29,/,.,33,.,.
NC(=O)c1ccc(NC(=O)c2ccc3c(c2)OCO3)cc1,36.6,.,.,.,.,.
CC(=O)N1c2ccccc2C(=O)C1N1CCN(c2cccc(C)c2C)CC1 (configuration not stated),/,/,/,/,/,.[15.4 µM]
Cc1cc(C)cc(C(=N)c2ccccc2Cc2cccc3ccccc23)c1,/,.,/,/,/,/
CSc1ccc(/C=N\Nc2nncn2N)cc1,28,.,.,76,.,.
CCNc1nc(-c2ccc(OC(F)F)cc2)c(C)s1,40.8,/,.,124.0,.,.
O=S(=O)(Nc1ccc2c(c1)nc1n2CCN(Cc2ccccc2)C1)c1ccccc1,117,.,.,111,.,.
SMILES,Cycloheximide cs,NS1 inh,LmPK inh,Shiga inhibitor,SARS PLP yeast,TbPYK inhibitor
COc1ccc(Cc2nc3ccc(C(=O)N4CCN(C)C(C)C4)cc3o2)cc1OC (configuration not stated),11,.,.,.,.,.
COc1ccc(C(=O)c2ccsc2N)cc1,28,.,.,51,.,.
Cc1cc(C(=O)NC2CCCc3c2cnn3-c2cccc(C)c2C)no1 (configuration not stated),26.8,.,.,46.2,.,.
CCc1cccc(NC(=O)Cc2ccc(OC)c(OC)c2)c1,.,.,.,.,.,.
CN(C)CCNC(=O)c1cc2sc3ccccc3c2s1,40,/,.,85,.,.
Cc1ccc2oc(=O)c3cnn(CC(=O)N4CCN(c5cc(Cl)ccc5C)CC4)c3c2c1,/,/,/,/,/,.
OCCN(Cc1nc(-c2ccc3c(c2)OCO3)no1)Cc1cccs1,.,.,.,36,.,.
O=C(COc1ccc2ccccc2c1)NC1=NCCS1,43,.,.,107,.,.
O=C(Nc1ccccc1F)c1ccc(CN2CCc3ccccc3C2)cc1,20,.,.,.,.,.
Cc1cc(C)n(CCc2nc(-c3ccc(-c4ccccc4)cc3)cs2)n1,58,.,.,88,.,.
Cc1cc(C)cc(NC(=O)CSc2nnc(COc3ccccc3Cl)o2)c1,/,/,/,/,/,.
O=C(CCC1N=C2c3ccccc3N=C(SCc3ccccc3Cl)N2C1=O)NCCc1ccccc1 (configuration not stated),/,/,/,/,/,.
CCOc1ccccc1OCCCC(=O)Nc1nc2ccccc2[nH]1,.,/,.,.,.,.
Cc1ccc(/C=C2/SC(=Nc3ccc(F)cc3)NC2=O)s1,.,.,.,.,.,.
CCOC(=O)c1ccc(NC(=O)CC(=O)Nc2ccc3nc4n(c(=O)c3c2)CCCCC4)cc1,/,/,/,/,/,.
CCc1ccc(OCCCCN(C)Cc2ccccc2)cc1,.,.,.,/,.,.
COc1nc(NC2OC(CO)C(O)C(O)C2O)c(N)c(=O)[nH]1 (configuration not stated),/,/,/,/,/,.
O=c1oc(-c2ccccc2F)nc2scc(-c3ccccc3)c12,21,.,.,32,.,.
COc1ccc(-c2nc(SCc3ccccc3)n(C(=O)c3ccco3)n2)cc1,26,.,.,.,.,.
COc1ccc2nc3sc(C(=O)NCc4cccs4)c(N)c3cc2c1,51,?,.,83,.,/
CCOc1cc(/C=C2/C(=N)N3C=CSC3=NC2=O)ccc1OCCCOc1ccccc1C,38,.,.,.,.,.
COC(=O)[C@@]1(Cc2ccc(F)cc2)[C@H]2c3cc(C(=O)N(C)C)n(Cc4ccc(S(C)(=O)=O)cc4)c3C[C@H]2CN1C(=O)c1ccccc1,/,/,/,/,/,.
O=C(N/N=C/c1ccco1)c1cc(-c2ccccc2)nc2ccccc12,.,.,.,.,?,.
O=C(/C=C/c1ccccc1)c1ccc(NC2=NCCCS2)cc1,26,.,.,30,.,.
Cc1cccc(C)c1NC(=O)CNC(=O)Cc1ccccc1[N+](=O)[O-],.,.,.,.,.,.
SMILES,Cycloheximide cs,NS1 inh,LmPK inh,Shiga inhibitor,SARS PLP yeast,TbPYK inhibitor
CCOC(=O)C1=CNS(=O)(=O)NC1c1ccccc1 (configuration not stated),/,/,/,/,.,.
COC(=O)c1c(C)[nH]c(C)c1-c1ccccc1Cl,.,.,.,.,.,.
Cc1ccc(COc2ccccc2C(=S)N2CCCC2)cc1,17,/,.,.,.,.
COc1ccc(S(=O)(=O)N2CCC(C(=O)N[C@@H](C)C(=O)NCc3ccco3)CC2)cc1,/,/,/,/,/,.
Cc1ccc(CN2CC(C(=O)N3CCN(c4ccccc4O)CC3)CC2=O)cc1 (configuration not stated),/,/,/,/,.,.
O=C(CSc1ncn[nH]1)Nc1nnc(-c2ccccc2)s1,67,.,.,91,.,.
CCSc1nc2ccc(N3C(=O)C4C5C=CC(C5)C4C3=O)cc2s1 (configuration not stated),26.6,.,.,49.7,.,.
NC(=O)c1c(NC(=O)CS(=O)(=O)c2ccc(Cl)cc2)sc2c1CCCC2,/,/,/,/,/,.[15.4 µM]
Cc1ccnc(NS(=O)(=O)c2ccc(NC(=O)c3cccc(Cl)c3)cc2)n1,/,/,/,/,/,.
